# According to the supplement of paper PMC9942566:
# ± gives the standard deviation of the averaged measurements.
# System: Serratia marcescens K904 PosmB-luxCDABE reporter (pMQ747)
# Experiment: PosmB-lux reporter fold induction (RLU/OD600 relative to no-compound control), highest over Biolog concentrations; higher = stronger Rcs reporter activation
# Conditions: wild type K904; 4 h
# Protocol: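 Serratia marcescens K904 (wild type) or its isogenic ΔrcsB mutant, carrying the Rcs-dependent PosmB-luxCDABE reporter plasmid pMQ747, was grown in LB at OD600 0.1 in Biolog Phenotype MicroArray plates PM11-20 for 4 h at 30-32°C. Each compound is present at 3-4 proprietary concentrations (not stated); per the Fig. S1 legend the value given is the highest fold over those wells. Three independent trials.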
row,Structure (SMILES),PosmB-lux reporter fold induction
1,"CC(C)NCC(O)COc1cccc2ccccc12 (racemic) [D,L-propranolol] (Biolog plate: PM20, well positions: B5-8)",5.54 ± 2.8
2,"S=c1nc[nH]c2nc[nH]c12 [6-Mercapto-purine] (Biolog plate: PM13, well positions: C1-4)",1.6 ± 0.2
3,"C[n+]1c2cc(N)ccc2cc2ccc(N)cc21.Nc1ccc2cc3ccc(N)cc3nc2c1 [Acriflavine] (Biolog plate: PM14, well positions: A2-4)",1.45 ± 0.32
4,"CC1(C)S[C@@H]2[C@H](NC(=O)[C@H](NC(=O)N3CCNC3=O)c3ccccc3)C(=O)N2[C@H]1C(=O)O [Azlocillin] (Biolog plate: PM13, well positions: B1-4)",1.96 ± 0.43
5,"CN[C@@H]1[C@H](O[C@H]2[C@H](O[C@H]3[C@H](O)[C@@H](O)[C@H](NC(=N)N)[C@@H](O)[C@@H]3NC(=N)N)O[C@@H](C)[C@]2(O)CO)O[C@@H](CO)[C@H](O)[C@H]1O [dihydro-streptomycin] (Biolog plate: PM19, well positions: G5-8)",1.47 ± 0.16
6,"C/C=C/C=C/C(=O)O [sorbic acid] (Biolog plate: PM16, well positions: H9-12)",2.12 ± 0.59
7,"[Cl][Mn][Cl] [Manganese chloride] (Biolog plate: PM13, well positions: G5-8)",1.25 ± 0.2
8,"c1ccc(-c2nn(-c3ccccc3)[n+](-c3cccc4ccccc34)n2)cc1 [tetrazolium violet] (Biolog plate: PM20, well positions: B9-12)",0.453 ± 0.17
